# Inconclusive results are not listed. The source holds several records for some structures; these can differ, active in one and inactive in another. The source made the active and inactive calls. Calls come from the whole dose curve.
# Assay: p53 small molecule agonists, cell-based qHTS assay with human liver microsomes: qHTS cell viability counter screen (AID 1963579); note: nearly all actives have a fitted effect of over 45% in size
# Details: p53RE-bla HCT-116 viability, ATP luminescence, 16 h, HLM; series mostly up to 66 µM; activity change, negative = cytotoxicity: at the top concentration
# From the text: National Center for Advancing Translational Sciences [NCATS]
# Division of Preclinical Innovation [DPI]
# U.S. Environmental Protection Agency [EPA]
# National Institutes of Environmental Health Sciences [NIEHS]
# National Toxicology Program [NTP]
# U.S. Food and Drug Administration [FDA]
# p53, a tumor suppressor protein, is activated following cellular insult, including DNA damage and other cellular stresses. The activation of p53 regulates cell fate by inducing DNA repair, cell cycle arrest, apoptosis, or cellular senescence. The activation of p53, therefore, is a good indicator of DNA damage and other cellular stresses. […] The activation of the reporter gene under culture conditions can be detected by fluorescence intensity. This cell line was used to screen the Tox21 10K compound library in the condition of presence of human liver microsomes and to identify agonists that activate the p53 signaling pathway after in vitro metabolic activation (Ooka et al., Archive of Toxicology 96:1975-1987, 2022).
# Tox21 Assay Protocol Summary:
# The p53RE-bla cells were dispensed at 4,000cells/3ul/well in 1536-well black-clear bottom plates. After the assay plates were incubated at 37 C, 5% CO2 incubator for 5 hours, 23 nL of compounds dissolved in DMSO, positive controls or DMSO only was transferred to the assay plate. Following compound addition, 3 uL of human liver microsomes (XenoTech, Kansas City, KS) at final concentration of 0.5 mg/mL and 1uL of B-Nicotinamide adenine dinucleotide 2'-phosphate (NADPH) at final concentration of 0.5 mg/mL were transferred to the assay plate. The plates were incubated at 37 C for 16 hours. 1 uL of LiveBLAzer detection mixture was added to each well and the plates were incubated at room temperature in the dark for 2 h. Fluorescence intensity at 460 and 530 nm emission and 405 nm excitation were measured by an Envision plate reader. For cell viability readout that measures cytotoxicity, 4 ul/well of CellTiter-Glo reagent was added into the assay plates using a Flying Reagent Dispenser. After 30 min incubation at room temperature, the luminescence intensity in the plates was measured using a ViewLux plate reader.
# % is set by controls: 0 for no effect and ±100 for the full control effect; potency is the fitted concentration of half-maximal effect.
Compound,"activity change, negative = cytotoxicity",Potency
CC(C)(C)c1ccc(C=O)cc1,0.342% (inactive),
CC(=O)OCCOCCOCCOC(C)=O,,inactive
CCCCCCCCCC/C=C/C#N,-1.36% (inactive),
NS(=O)(=O)c1cc2c(cc1Cl)NC(C1CC3C=CC1C3)NS2(=O)=O (stereo not given),,3.97 µM (active)
NC(=O)NS(=O)(=O)c1ccc(Cl)cc1,6.76% [at 30.3 µM] (inactive),
Oc1ccccc1O,,inactive
CC[C@H](C)[C@H](N)C(=O)O,9.37% [at 30.3 µM] (inactive),
C[C@]12CCC(=O)C=C1CC[C@@H]1[C@@H]2[C@@H](O)C[C@@]2(C)[C@H]1CC[C@]2(O)C(=O)CO,,inactive
Nc1nc(N)nc(-c2ccccc2)n1,,inactive
NC(=O)c1ccccc1Cl,-1.12% (inactive),
CC(CCC(=O)O)C(=O)O (stereo not given),-11% (inactive),
CCCO,-2.01% (inactive),
COc1nc(N)nc2nc[nH]c12,-0.381% (inactive),
C[Si](C)=O,7.59% [at 5.99 µM] (inactive),
Nc1ccc(N=Nc2ccccc2)c(N)n1,,inactive
Nc1ccccc1N,,inactive
CCCCCCOC(=O)CC,-7.67% (inactive),
CCCCOC(=O)C(=O)OCCCC,3.4% (inactive),
CC(C)COC(=O)c1ccc(N)cc1,12.7% [at 30.3 µM] (inactive),
CC/C(=C(/CC)c1ccc(O)cc1)c1ccc(O)cc1,,inactive

Compound,"activity change, negative = cytotoxicity",Potency
O=Cc1ccc(F)cc1,-2.93% (inactive),
Cn1cnc2c(F)c(Nc3ccc(Br)cc3Cl)c(C(=O)NOCCO)cc21,1.03% [at 30.3 µM] (inactive),
CC(C)(C)CC(C)(C)c1ccc(O)c(-n2nc3ccccc3n2)c1,,inactive
CCCCCCCC/C=C\CCCCCCCC(=O)OCCCC,0.909% [at 13.5 µM] (inactive),
CCC(O)CO (stereo not given),-3.66% (inactive),
CC(C)c1ccc(S(=O)(=O)O)cc1,,inactive
C=CC(C)(O)CC/C=C(\C)CC (stereo not given),-0.0706% (inactive),
Cc1cccc(N)n1,4.87% (inactive),
Cc1occc1SSc1ccoc1C,-5.42% (inactive),
CCCCCC=O,,inactive
CCN(Cc1cccc(S(=O)(=O)O)c1)c1ccccc1,-1.36% (inactive),
CC(C)=CCCC(C)CC=O (stereo not given),17.6% (inactive),
Cc1cc(OCCOCC[N+](C)(C)Cc2ccccc2)ccc1C(C)(C)CC(C)(C)C,,36.1 µM (active) and inactive
CCCCc1ccc(Cl)cc1,-0.464% (inactive),
COCc1ccc(COC)cc1,6.68% (inactive),
COc1cc(C)c(Cc2cnc(N)nc2N)cc1OC,15.3% [at 30.3 µM] (inactive),
COCCOCCOCCOCCO,0.225% (inactive),
Cc1nc(C)c(C)nc1C,3.39% (inactive),
CN1CCOCC1,,inactive
CC(C)CCCCCCc1ccc(O)cc1,,41.5 µM (active)
